PolyA inh – inhibitors of polyadenylation in S. cerevisiae | S. cerevisiae SKY197-pL101 polyadenylation reporter, beta-gal luminescence; efflux-impaired pdr1/pdr3 knockout yeast; score 100 = 6 SD above DMSO | activity score, % at 12 µM | hit rate 0.02% among 300,000 | AID 1875;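 active = lowest replicate activity score at least 50, where 100 means six control SD above control mean; inconclusive = lowest score under 50 but half or more replicates reach 50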;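 also: yeast exposed to compound for 9 h at 30 °C; higher score means more reporter readthrough which indicates perturbed polyadenylation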
HTR5A ag – HTR5A agonism, opioid heterodimer counter-screen. P47898. HTR5A agonist assay, luminescence, cell-based. activation, % at 9.3 µM. hit rate 0.61% among 340,000. AID 504692; in the data active = activation mostly above about 9.5%, no sharp cut-off; inactive = mostly below about 7.6%
Target sequence (P47898 whole entry, looked up): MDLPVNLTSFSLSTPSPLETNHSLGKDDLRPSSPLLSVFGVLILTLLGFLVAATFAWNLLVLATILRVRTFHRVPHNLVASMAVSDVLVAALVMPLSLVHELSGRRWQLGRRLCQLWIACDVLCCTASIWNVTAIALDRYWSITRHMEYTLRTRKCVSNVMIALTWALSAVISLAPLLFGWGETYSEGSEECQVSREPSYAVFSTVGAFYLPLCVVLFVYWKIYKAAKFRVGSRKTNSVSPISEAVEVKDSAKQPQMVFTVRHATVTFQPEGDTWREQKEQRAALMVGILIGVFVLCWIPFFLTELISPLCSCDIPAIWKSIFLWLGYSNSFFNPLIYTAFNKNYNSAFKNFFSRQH
OPRM1-OPRD1 ag – OPRM1-OPRD1 heterodimerization agonism; P35372+P41143; AID 504326; hit rate 0.3% among 340,000; cells, luminescence; activation, % at 9.3 µM
OPRM1-OPRD1 inv – inverse agonists of human mu-delta opioid receptor heterodimerization | inhibition, % at 9.3 µM | hit rate 0.21% among 340,000 | cell-based MOR-DOR heterodimer luminescence, inverse agonism; in the data active = inhibition above about 22%, passing the limit was not always enough
NALP1 yeast inh – NALP1 inhibition; hit rate 0.61% among 280,000; AID 2071; S. cerevisiae NALP1/ASC/caspase-1 growth, X-gal OD620, 72 h; inhibition, % at 10 µM; in the data active = inhibition mostly above about 24%, no sharp cut-off; inactive = mostly below about 32%
HTR5A inv ctr – HTR5A inverse agonism, opioid heterodimer counter-screen. HTR5A cell line, luminescence. inhibition, % at 9.3 µM. P47898. hit rate 0.083% among 340,000; in the data active = inhibition mostly above about 23%, no sharp cut-off; inactive = mostly below about 18%
OPRM1-D1 ag cf – confirmation of human OPRM1-OPRD1 heterodimerization agonists; shares compounds with OPRM1-OPRD1 ag; cells, MOR-DOR heterodimerization, luminescence complementation; activation, % at 9.3 µM; hit rate 45% among 830
HTR5A ag ctr2 – counter-screen for OPRM1-OPRD1 agonists: human HTR5A agonism. shares compounds with OPRM1-OPRD1 ag. HTR5A agonist counterscreen, cell luminescence. activation, % at 9.3 µM. hit rate 8% among 830; in the data active = activation above about 17%
Large screens that a line does not name were inactive (follow-up assays come after a bar, where shown); ! = a repeat was not active. This is a sample that favours compounds with a hit; in the whole collection about 1.6% have one here. Rule as the data show it, unless noted: active = activation above about 18%; inactive = the rest.

CC(=O)Nc1ccc(S(=O)(=O)N(Cc2ccco2)Cc2cc3ccccc3[nH]c2=O)cc1	none
Cc1occc1C(=O)N/N=C/c1ccc(-c2ccccc2)cc1	OPRM1-OPRD1 ag 20 | OPRM1-D1 ag cf 60 | HTR5A ag ctr2 inactive
Cc1cc(C)nc(NNS(=O)(=O)c2c(C)cc(C(C)(C)C)cc2C)n1	none (no result: PolyA inh, NALP1 yeast inh)
CC[C@@H](C)[C@H](CNC)NC[C@@H](Cc1cccc2ccccc12)NCCc1cccc(C(F)(F)F)c1	OPRM1-OPRD1 ag 24 | OPRM1-D1 ag cf inactive | HTR5A ag ctr2 inactive
CCN1CCN(CC(O)COc2ccc(C)c(C)c2)CC1 (stereo unspecified)	OPRM1-OPRD1 ag 25.0! | OPRM1-D1 ag cf inactive | HTR5A ag ctr2 inactive
Oc1cccc(C(=S)N2CCN(Cc3ccccc3)CC2)c1	OPRM1-OPRD1 ag 32 | OPRM1-D1 ag cf inactive | HTR5A ag ctr2 inactive
Cc1nonc1CC(=O)N1CCCC(C(=O)c2cccc(C(F)(F)F)c2)C1 (stereo unspecified)	none
Cc1ccc(Cl)cc1N1CCN(CC(=O)NC2CCCc3ccccc32)CC1 (stereo unspecified)	none
Cc1ccnc(N2CCC(C(=O)Nc3cccc(C(F)(F)F)c3)CC2)n1	none
Cc1csc(=O)n1CCC(=O)OCC(=O)Nc1cccc(C#N)c1	none (no result: NALP1 yeast inh)
Cc1occc1C(=O)N/N=C/c1ccc(OCc2ccccc2)cc1	none
CN(C)c1ccc(N=Nc2nc3ccccc3n2C)cc1	none (no result: NALP1 yeast inh)
Cc1ccc(NC(=S)NCc2ccc(F)cc2)cc1	none (no result: NALP1 yeast inh)
COc1ccc(-c2cn(Cc3ccc4c(c3)C(=O)c3ccccc3C4=O)nn2)cc1	none
CN(C)C(CNC(=O)c1cc2ccccc2o1)c1ccco1 (stereo unspecified)	OPRM1-OPRD1 ag 22.3 (no result: PolyA inh, NALP1 yeast inh) | OPRM1-D1 ag cf 146.6 | HTR5A ag ctr2 inactive
COc1ccc(-c2csc(N(CCCN(C)C)C(=O)c3cccs3)n2)cc1	OPRM1-OPRD1 ag 26.4 | OPRM1-D1 ag cf 42.7 | HTR5A ag ctr2 inactive
Cn1cnc([N+](=O)[O-])c1S(=O)(=O)Oc1cccc2ccccc12	none (no result: PolyA inh, NALP1 yeast inh)
CC(C)(C)c1ccc(OCC(=O)Nc2ccc3c4c(cccc24)C(=O)NC3=O)cc1	OPRM1-OPRD1 ag 19 | OPRM1-D1 ag cf inactive | HTR5A ag ctr2 inactive
Nc1cccc(C(=O)NCCNC(=O)c2cccc(N)c2)c1	none
CCOC(=O)C1(Cc2ccccc2)CCN(Cc2cccn2-c2cccnc2)CC1	OPRM1-OPRD1 ag 41 | OPRM1-D1 ag cf 55 | HTR5A ag ctr2 inactive
CCOC(=O)C1=C(c2ccccc2)NC(=O)NC1c1ccc(O)c(Cl)c1 (stereo unspecified)	HTR5A ag 31, OPRM1-OPRD1 ag 103 | OPRM1-D1 ag cf 82 | HTR5A ag ctr2 28
O=S1(=O)Cc2cc3ccccc3cc2C1	none
COc1cc(Br)c(S(=O)(=O)Nc2c(C)n(C)n(-c3ccccc3)c2=O)cc1OC	none
COc1ccc(S(=O)(=O)N2CCC(C(=O)NCc3ccncc3)CC2)cc1Cl	none
Cc1ccc(C)c(S(=O)(=O)N/N=C/c2ccc(N(C)C)cc2)c1	none
COc1ccc(C2C(C#N)=C(N)N(c3sc4c(c3C#N)CCCC4)C3=C2C(=O)CC(C)(C)C3)cc1 (stereo unspecified)	OPRM1-OPRD1 ag 88 | OPRM1-D1 ag cf 211 | HTR5A ag ctr2 inactive
COc1ccc(NC(=O)COc2ccccc2C(=O)NCC(c2ccccc2)N(C)C)cc1Cl (stereo unspecified)	OPRM1-OPRD1 ag 64 | OPRM1-D1 ag cf 62 | HTR5A ag ctr2 inactive
O=C(C1=C[C@@H](c2csc3ccccc23)C[C@@H](OCCCCO)O1)N1CCN(Cc2ccc3c(c2)OCO3)CC1	none
COc1cccc(-c2nnc(NC(=O)c3ccc(Cl)s3)o2)c1	OPRM1-OPRD1 ag 19.7 | OPRM1-D1 ag cf inactive | HTR5A ag ctr2 inactive
COc1ccc(S(=O)(=O)N(CC(=O)Nc2cccnc2)c2ccccc2OC)cc1	OPRM1-OPRD1 ag 64.5 | OPRM1-D1 ag cf inactive | HTR5A ag ctr2 inactive
Cc1ccccc1Cn1c(O)c(N=NC(=S)Nc2ccccc2F)c2ccccc21	OPRM1-OPRD1 ag 18.2 | OPRM1-D1 ag cf 76.4 | HTR5A ag ctr2 inactive
COc1ccc(C2/C=C\CN(C(=O)Nc3ccc(C(F)(F)F)cc3)CC(=O)N2Cc2ccc(F)cc2)cc1 (stereo unspecified)	HTR5A ag 19.7, OPRM1-OPRD1 ag 58.1 | OPRM1-D1 ag cf inactive | HTR5A ag ctr2 inactive
Cc1ccc(NC(=O)c2cc(S(=O)(=O)N3CCCCC3)c[nH]2)cc1C	OPRM1-OPRD1 ag 30 | OPRM1-D1 ag cf inactive | HTR5A ag ctr2 inactive
CN1C(=O)C(Cl)(Cl)C(=O)c2ccccc21	none
CCc1ccccc1S(=O)(=O)c1c(C)cc(C)nc1Cl	none
O=C(OCC1CCC=CO1)C1CCC=CO1 (stereo unspecified)	none (no result: PolyA inh, NALP1 yeast inh)
Cc1sc(NC(=S)Nc2ccc(F)cc2)c(C(N)=O)c1C	none
Cc1nc(N2CCN(c3ccccn3)CC2)c2c(C)c(C(=O)N3CCN(c4ccc(F)cc4)CC3)sc2n1	OPRM1-OPRD1 ag 167 | OPRM1-D1 ag cf 239 | HTR5A ag ctr2 inactive
CCOC(=O)c1cc(NC(=O)c2cc(C)on2)cc(C(=O)OCC)c1	OPRM1-OPRD1 ag 21.9 (no result: PolyA inh) | OPRM1-D1 ag cf inactive | HTR5A ag ctr2 inactive
COC(=O)Cc1cc(=O)oc2cc(O)ccc12	none
Cc1ccc(CCNC(=O)Cn2ncc3c([nH]c4ccccc43)c2=O)cc1	none
Cc1ccc(-c2csc3ncnc(-n4nnc5ccccc54)c23)cc1	OPRM1-OPRD1 ag 23 | OPRM1-D1 ag cf inactive | HTR5A ag ctr2 inactive
Cc1cc(C)cc(CC(Cc2nc3ccccc3[nH]2)c2nc3ccccc3[nH]2)c1 (stereo unspecified)	OPRM1-OPRD1 ag 66 (no result: NALP1 yeast inh) | OPRM1-D1 ag cf inactive | HTR5A ag ctr2 inactive
C/C(=N\NC(=O)C1CCCC1)c1ccc(Cl)cc1Cl	none (no result: PolyA inh)
CCCCCNC(=O)CSC1=N/C(=C\c2ccc(Cl)c(Cl)c2)C(=O)N1CC	none
Cc1ccc(NC(=O)COC(=O)CCC2CCCC2)c(Br)c1	none (no result: PolyA inh, NALP1 yeast inh)
CCc1ccc(OCc2n[nH]c(=S)n2C(C)CCCC(C)C)cc1 (stereo unspecified)	OPRM1-OPRD1 ag 20 | OPRM1-D1 ag cf inactive | HTR5A ag ctr2 18
CCc1ccc2nc(N(CCCN(C)C)C(=O)c3ccc(S(=O)(=O)N(C)C4CCCCC4)cc3)sc2c1	OPRM1-OPRD1 ag 19 | OPRM1-D1 ag cf 50 | HTR5A ag ctr2 inactive

Compound activity: PubChem, several laboratories
